Data taken from PubChem BioAssay.
For some of these results: Entries with a potency or affinity are not part of this list. Active and inactive are the calls of the source.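 The calls were made as follows, unless noted: active = hit in primary screen, with calcium signal over 5 SD above buffer well mean in both duplicates; inactive = the rest.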

What was measured:
[1] = system: TRPC4 beta (transient receptor potential cation channel C4), mouse; experiment: activators of mouse TRPC4 channel, confirmation, cell-based, Fluo4 calcium, HEK293 TRPC4beta/mu-opioid, duplicates, 10 µM (AID 2426;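 active = fluorescence ratio normalized to control raised more than 50% in primary screen plus both repeat runs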;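 as to activation: percent rise of integrated ratio over buffer wells lacking compound which define 0%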); conditions: Fluo4 calcium fluorescence, at 10 µM; stronger effect = higher value
[2] = system: transient receptor potential cation channel C4 beta (TRPC4), mouse; experiment: activators of mouse TRPC4 channel, confirmation, cell-based, second round, Fluo4, HEK293 TRPC4beta/mu-opioid, 1 µM (AID 2461;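 active = primary screen active and over 50% activation in each of two duplicate runs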;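 as to activation: 0% = wells without test compound as baseline of integrated fluorescence ratio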); conditions: Fluo4 calcium fluorescence, at 1 µM; stronger effect = higher value
[3] = system: TRPC4 (transient receptor potential cation channel C4 beta), mouse; experiment: positive allosteric modulators of mouse TRPC4, confirmation, cell-based, second round, Fluo-4, HEK293 TRPC4beta/mu-opioid, 1 µM (AID 2554;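 active = primary screen hit whose fluorescence ratio, in both repeats, exceeds the weak agonist control mean by 3 SD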); conditions: DAMGO EC20, Fluo-4 calcium flux, at 1 µM; stronger effect = higher value
[4] = system: TRPC4 beta (transient receptor potential cation channel C4), mouse; experiment: positive allosteric modulators of mouse TRPC4, confirmation, cell-based, Fluo-4, HEK293 TRPC4beta/mu-opioid (AID 2555;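 active = primary screen hit whose calcium fluorescence ratio, in both repeats, exceeds the weak agonist control mean by 3 SD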); conditions: DAMGO EC20, Fluo-4 calcium flux, at 10 µM; stronger effect = higher value
[5] = molecular target: Short transient receptor potential channel 4 (Mus musculus) (UniProt Q9QUQ5); experiment: inhibitors of mouse TRPC4 channel, confirmation, cell-based, Fluo4, HEK293 TRPC4beta/mu-opioid (AID 2636;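 active = calcium signal cut by more than 3 SD below the full-agonist control yet still positive, in both repeats and the earlier primary screen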); conditions: DAMGO, Fluo4 calcium flux, at 10 µM; stronger effect = higher value
[6] = molecular target: Short transient receptor potential channel 4 (Mus musculus) (UniProt Q9QUQ5); experiment: inhibitors of mouse TRPC4 channel, confirmation, cell-based, second round, Fluo4, HEK293 TRPC4beta/mu-opioid, 1 µM (AID 2637;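 active = calcium signal ratio cut to more than 3 SD under the fully stimulated control mean yet still positive, in both repeats and the primary screen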;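 as to inhibition: percent of integrated ratio relative to wells lacking test compound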); conditions: Fluo4 calcium flux, DAMGO, at 1 µM; stronger effect = higher value
[7] = molecular target: Short transient receptor potential channel 4 (Mus musculus) (UniProt Q9QUQ5); experiment: TRPC4 positive allosteric modulators, dose response, cell-based, HEK293 TRPC4/mu-opioid, Fluo-4 calcium, EC20 DAMGO (AID 434941;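 active = earlier screen potentiator hit that boosts the TRPC4 ion channel at some dose, with a dose response; inactive = no potentiation, no dose response, or not a prior hit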;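 also: calcium entry triggered by an EC20 dose of DAMGO at the co-expressed mu-opioid receptor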)
[8] = molecular target: Short transient receptor potential channel 4 (Mus musculus) (UniProt Q9QUQ5); experiment: mouse TRPC4 channel inhibitors, dose response, cell-based, HEK293 TRPC4/mu-opioid, Fluo-4 calcium (AID 434942;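 active = primary screen inhibitor hit that blocks the TRPC4 channel at some tested dose, yielding a dose curve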)
[9] = molecular target: Short transient receptor potential channel 6 (Mus musculus) (UniProt Q61143); experiment: inhibition of mouse TRPC6 channel, confirmation, selectivity assay for TRPC4 inhibitor project, cell-based, HEK293, membrane potential dye, duplicate (AID 434948;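 active = active in primary screen and both duplicates, each dropping signal beyond three positive-control SD with fluorescence still positive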); conditions: HEK293 TRPC6, membrane potential dye fluorescence, at 10 µM, stimulated with maximal-effect acetylcholine; stronger effect = higher value
[10] = molecular target: Short transient receptor potential channel 6 (Mus musculus) (UniProt Q61143); experiment: activation of mouse TRPC6 channel, confirmation, selectivity assay for TRPC4 activator project, cell-based, HEK293, membrane potential dye, duplicate (AID 434950;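 active = membrane potential signal rise above negative control mean plus 3 SD in both duplicates, also active in the earlier TRPC4 screen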;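 as to activation: 0% = buffer only wells and 100% = acetylcholine maximal-effect wells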); conditions: HEK293 TRPC6, membrane potential fluorescence, at 10 µM; stronger effect = higher value
[11] = molecular target: Short transient receptor potential channel 6 (Mus musculus) (UniProt Q61143); experiment: TRPC6 potentiation by TRPC4 potentiator hits, confirmation, selectivity assay for TRPC4 potentiator project, HEK293 cells, membrane potential dye, duplicate (AID 434952;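 active = compound raising the membrane signal above positive-control mean plus 3 SD in both repeats, and a primary screen hit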); conditions: HEK293 TRPC6, membrane potential dye fluorescence, at 10 µM, maximal acetylcholine added after compound; stronger effect = higher value
[12] = molecular target: Short transient receptor potential channel 4 (Mus musculus) (UniProt Q9QUQ5); experiment: calcium flux activators in TRPC4/5HT1a cells, counter-screen for TRPC4 activator project, cell-based, second counter screen, HEK293 TRPC4/5HT1a, Fluo-4 (AID 434977;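 active = calcium signal rise above buffer-control mean plus 5 SD in both duplicates, and also a hit in the primary screen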;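 as to activation: plate controls were assay buffer for no effect and maximal serotonin response for full effect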); conditions: Fluo-4 calcium flux, at 10 µM; stronger effect = higher value
[13] = calcium flux inhibitors in TRPC4/5HT1a cells, confirmation, counter-screen for TRPC4 inhibitor project, cell-based, second counter screen, HEK293 TRPC4/5HT1a, Fluo-4 (AID 434978;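 active = primary screen active whose calcium signal fell more than 3 SD beyond the full-serotonin control mean in both duplicate plates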;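 also: serotonin given first at submaximal then at maximal dose after compound preincubation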); conditions: Fluo-4 calcium flux, at 10 µM, serotonin added to trigger calcium flux; stronger effect = higher value
[14] = system: TRPC4 (mouse), co-expressed with 5HT1a in HEK293; experiment: calcium flux potentiators in TRPC4/5HT1a cells, confirmation, counter-screen for TRPC4 potentiator project, cell-based, second counter screen, HEK293 TRPC4/5HT1a, Fluo-4 (AID 434979;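 active = signal rise over 3 SD above mean of control wells given weak agonist, in both repeats and first screen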); conditions: Fluo-4 calcium flux, at 10 µM, serotonin added at its EC20 dose; stronger effect = higher value
[15] = calcium flux activation in mu-opioid HEK293 cells, confirmation, counter-screen for TRPC4 activator project, cell-based, HEK293 mu-opioid receptor line (AID 449723); conditions: Fluo-4 calcium fluorescence, at 10 µM; stronger effect = higher value;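 also: counter screen cells carry the mu-opioid receptor alone and lack TRPC4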
[16] = calcium flux enhancement in mu-opioid HEK293 cells, confirmation, counter-screen for TRPC4 allosteric potentiator project, cell-based, HEK293 mu-opioid receptor line (AID 449724;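 active = calcium signal rise more than 3 SD above the low-dose agonist control mean, in both duplicate plates and the primary screen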); conditions: Fluo-4 calcium flux, at 10 µM, compound added before EC20 DAMGO stimulus; stronger effect = higher value
[17] = thallium flux activation in parental CHO cells, counter-screen for KCNQ1 potentiator project (AID 493006;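 active = duplicate-averaged activation above buffer control mean plus 5 SD of those controls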;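 as to activation: fluorescence ratio of max minus min over baseline after K+ and Tl+ depolarization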); conditions: parental CHO-K1 cells, FluxOR thallium flux, at 10 µM; stronger effect = higher value
[18] = molecular target: Potassium voltage-gated channel subfamily KQT member 1 (Homo sapiens) (UniProt P51787); experiment: KCNQ1 potassium channel potentiators, confirmation, FluxOR thallium flux, CHO cells, duplicates (AID 493007;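 active = potentiation averaged over duplicate wells exceeding buffer-only control mean by more than 3 SD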;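 also: 0% = buffer-only wells and 100% = R-L3 activator control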); conditions: KCNQ1 cell line, FluxOR thallium flux fluorescence, at 10 µM; stronger effect = higher value, % of reference activator effect, buffer zero
[19] = molecular target: Potassium voltage-gated channel subfamily KQT member 2 (Rattus norvegicus) (UniProt O88943); experiment: rat KCNQ2 channel potentiation, selectivity assay for KCNQ1 potentiator project, KCNQ2-CHO-K1 cells (AID 493009;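 active = mean duplicate potentiation above the buffer control mean plus 5 SD of buffer wells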;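 also: assay conditions were tuned for KCNQ1 rather than KCNQ2 modulators; signal is max minus min fluorescence divided by baseline after thallium stimulus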); conditions: FluxOR thallium flux fluorescence, at 10 µM; stronger effect = higher value, scaled: buffer 0, activator control 100
[20] = molecular target: Potassium voltage-gated channel subfamily KQT member 1 (Homo sapiens) (UniProt P51787); experiment: KCNQ1 channel current potentiators, confirmation, orthogonal assay for KCNQ1 potentiator project, IonWorks patch clamp, KCNQ1-CHO cells (AID 493184;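 active = current rise at least 3 SD above the untreated control mean in each of two repeat wells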); conditions: automated patch clamp current, at 10 µM; stronger effect = higher value

Short transient receptor potential channel 4 (Mus musculus), sequence (Q9QUQ5 whole entry, looked up): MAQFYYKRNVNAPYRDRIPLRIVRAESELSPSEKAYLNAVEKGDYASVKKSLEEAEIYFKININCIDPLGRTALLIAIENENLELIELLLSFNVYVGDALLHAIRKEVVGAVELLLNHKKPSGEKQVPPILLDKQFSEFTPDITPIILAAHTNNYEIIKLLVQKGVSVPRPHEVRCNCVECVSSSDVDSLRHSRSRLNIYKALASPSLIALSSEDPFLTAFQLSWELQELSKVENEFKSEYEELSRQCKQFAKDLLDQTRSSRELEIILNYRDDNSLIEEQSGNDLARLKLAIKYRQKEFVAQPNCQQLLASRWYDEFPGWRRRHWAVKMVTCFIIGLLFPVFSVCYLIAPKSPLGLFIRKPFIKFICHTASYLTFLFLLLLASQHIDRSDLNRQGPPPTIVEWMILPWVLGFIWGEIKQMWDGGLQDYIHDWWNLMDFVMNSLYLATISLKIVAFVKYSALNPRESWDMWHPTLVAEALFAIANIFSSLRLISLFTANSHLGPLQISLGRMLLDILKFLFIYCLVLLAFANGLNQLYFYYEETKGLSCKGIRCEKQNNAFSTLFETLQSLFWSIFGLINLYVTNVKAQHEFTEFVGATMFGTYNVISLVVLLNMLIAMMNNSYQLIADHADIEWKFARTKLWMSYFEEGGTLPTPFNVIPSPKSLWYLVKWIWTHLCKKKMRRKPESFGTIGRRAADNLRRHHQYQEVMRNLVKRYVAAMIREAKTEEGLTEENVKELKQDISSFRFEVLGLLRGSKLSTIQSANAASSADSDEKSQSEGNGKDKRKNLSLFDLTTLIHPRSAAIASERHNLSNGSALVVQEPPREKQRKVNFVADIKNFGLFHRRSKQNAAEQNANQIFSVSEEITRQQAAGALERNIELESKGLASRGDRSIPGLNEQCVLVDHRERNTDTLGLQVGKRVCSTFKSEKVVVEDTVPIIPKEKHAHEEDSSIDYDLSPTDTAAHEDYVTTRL
Potassium voltage-gated channel subfamily KQT member 1 (Homo sapiens), sequence (P51787 whole entry, looked up): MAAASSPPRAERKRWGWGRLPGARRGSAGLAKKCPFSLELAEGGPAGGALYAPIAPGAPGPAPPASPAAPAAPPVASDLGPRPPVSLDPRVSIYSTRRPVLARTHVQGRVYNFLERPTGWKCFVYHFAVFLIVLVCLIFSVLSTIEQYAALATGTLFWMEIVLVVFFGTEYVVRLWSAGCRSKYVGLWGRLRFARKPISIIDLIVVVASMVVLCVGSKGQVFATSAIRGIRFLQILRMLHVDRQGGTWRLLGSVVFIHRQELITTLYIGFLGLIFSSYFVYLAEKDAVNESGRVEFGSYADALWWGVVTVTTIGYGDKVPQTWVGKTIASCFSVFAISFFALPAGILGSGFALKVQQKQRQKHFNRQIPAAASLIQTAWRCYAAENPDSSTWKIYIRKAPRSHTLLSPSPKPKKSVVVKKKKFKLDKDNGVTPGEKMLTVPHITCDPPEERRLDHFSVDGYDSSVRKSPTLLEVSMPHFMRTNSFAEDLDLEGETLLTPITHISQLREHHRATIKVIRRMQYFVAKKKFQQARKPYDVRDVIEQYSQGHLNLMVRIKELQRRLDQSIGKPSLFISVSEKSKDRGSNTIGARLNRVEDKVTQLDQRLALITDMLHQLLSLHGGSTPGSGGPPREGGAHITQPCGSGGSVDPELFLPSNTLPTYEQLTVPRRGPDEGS
Potassium voltage-gated channel subfamily KQT member 2 (Rattus norvegicus), sequence (O88943 whole entry, looked up): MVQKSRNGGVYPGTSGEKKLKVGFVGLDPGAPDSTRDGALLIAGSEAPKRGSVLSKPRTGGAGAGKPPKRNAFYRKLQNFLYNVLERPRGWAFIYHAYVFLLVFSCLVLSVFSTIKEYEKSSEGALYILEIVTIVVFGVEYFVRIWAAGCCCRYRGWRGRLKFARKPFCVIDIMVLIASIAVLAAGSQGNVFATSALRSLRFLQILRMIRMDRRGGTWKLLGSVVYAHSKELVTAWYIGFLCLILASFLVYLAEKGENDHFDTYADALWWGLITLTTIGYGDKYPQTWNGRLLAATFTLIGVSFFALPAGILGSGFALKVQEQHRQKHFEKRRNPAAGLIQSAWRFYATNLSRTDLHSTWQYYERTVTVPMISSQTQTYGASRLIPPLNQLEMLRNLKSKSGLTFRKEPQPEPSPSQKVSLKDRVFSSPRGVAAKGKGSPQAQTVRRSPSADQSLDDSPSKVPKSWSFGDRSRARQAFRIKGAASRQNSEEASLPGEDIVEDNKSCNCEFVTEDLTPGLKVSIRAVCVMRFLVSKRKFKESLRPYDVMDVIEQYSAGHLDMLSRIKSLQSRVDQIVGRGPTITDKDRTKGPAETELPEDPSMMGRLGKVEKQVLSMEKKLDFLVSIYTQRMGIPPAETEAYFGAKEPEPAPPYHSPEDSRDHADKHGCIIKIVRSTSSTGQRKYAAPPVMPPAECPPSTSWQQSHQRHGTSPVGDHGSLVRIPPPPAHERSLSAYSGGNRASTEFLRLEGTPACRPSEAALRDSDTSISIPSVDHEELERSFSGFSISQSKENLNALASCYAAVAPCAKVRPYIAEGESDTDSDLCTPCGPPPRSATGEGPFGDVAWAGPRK
Short transient receptor potential channel 6 (Mus musculus), sequence (Q61143 whole entry, looked up): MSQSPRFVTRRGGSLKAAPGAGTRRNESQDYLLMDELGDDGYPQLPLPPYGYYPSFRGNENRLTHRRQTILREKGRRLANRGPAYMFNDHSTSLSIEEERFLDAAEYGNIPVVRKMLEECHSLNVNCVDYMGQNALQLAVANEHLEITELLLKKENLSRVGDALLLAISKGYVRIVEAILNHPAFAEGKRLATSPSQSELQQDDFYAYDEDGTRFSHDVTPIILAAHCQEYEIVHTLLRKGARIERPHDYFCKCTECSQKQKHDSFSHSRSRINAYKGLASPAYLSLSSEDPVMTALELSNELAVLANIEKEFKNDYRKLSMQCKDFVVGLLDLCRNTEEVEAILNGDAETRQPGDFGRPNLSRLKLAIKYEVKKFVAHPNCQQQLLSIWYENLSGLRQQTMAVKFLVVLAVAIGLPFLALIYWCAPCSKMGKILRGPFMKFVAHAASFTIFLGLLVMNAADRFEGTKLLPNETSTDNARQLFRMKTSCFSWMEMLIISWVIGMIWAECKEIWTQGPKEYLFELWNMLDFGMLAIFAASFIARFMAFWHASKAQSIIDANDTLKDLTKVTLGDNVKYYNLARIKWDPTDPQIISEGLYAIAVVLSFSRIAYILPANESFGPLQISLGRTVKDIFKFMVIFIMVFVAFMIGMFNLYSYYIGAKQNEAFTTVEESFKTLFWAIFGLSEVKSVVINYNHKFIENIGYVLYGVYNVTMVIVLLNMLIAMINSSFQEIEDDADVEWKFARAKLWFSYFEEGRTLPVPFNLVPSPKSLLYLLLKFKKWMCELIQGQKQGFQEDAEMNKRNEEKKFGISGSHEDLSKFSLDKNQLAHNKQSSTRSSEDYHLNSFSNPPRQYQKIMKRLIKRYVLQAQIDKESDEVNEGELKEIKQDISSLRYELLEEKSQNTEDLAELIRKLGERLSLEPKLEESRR

Structure (SMILES): O=c1c2cc(Br)ccc2nc(-c2ccc(Cl)cc2)n1O
- activation [1]: 268% (active)
- outcome [2]: inactive
- outcome [3]: inactive
- outcome [4]: inactive
- outcome [5]: inactive
- outcome [6]: inactive
- outcome [7]: inactive
- outcome [8]: inactive
- outcome [9]: inactive
- outcome [10]: inactive
- outcome [11]: inactive
- activation [12]: 102% (active)
- outcome [13]: inactive
- outcome [14]: inactive
- activation [15]: 31.7% (active)
- outcome [16]: inactive
- activation [17]: 654% (active)
- potentiation [18]: 354% (active)
- potentiation [19]: 708% (active)
- outcome [20]: inactive

Structure (SMILES): Cc1cccc(NC(=S)NCC(c2cccnc2)N(C)C)c1C (stereo unspecified)
- activation [1]: 82% (active)
- activation [2]: 106% (active)
- outcome [3]: inactive
- outcome [4]: inactive
- outcome [5]: inactive
- outcome [6]: inactive
- outcome [7]: inactive
- outcome [8]: inactive
- outcome [9]: inactive
- outcome [10]: inactive
- outcome [11]: inactive
- outcome [12]: inactive
- outcome [13]: inactive
- outcome [14]: inactive
- outcome [15]: inactive
- outcome [16]: inactive

Structure (SMILES): CC(Oc1ccc(Cl)cc1)C(=O)NNC(=S)NC(=O)c1ccco1 (stereo unspecified)
- activation [1]: 192% (active)
- outcome [2]: inactive
- outcome [3]: inactive
- outcome [4]: inactive
- outcome [5]: inactive
- outcome [6]: inactive
- outcome [7]: inactive
- outcome [8]: inactive
- outcome [9]: inactive
- outcome [10]: inactive
- outcome [11]: inactive
- activation [12]: 104% (active)
- outcome [13]: inactive
- outcome [14]: inactive
- activation [15]: 29.1% (active)
- outcome [16]: inactive
- outcome [17]: inactive
- potentiation [18]: 50% (active)
- potentiation [19]: 170% (active)
- outcome [20]: inactive

Structure (SMILES): CN(C)CCN(C(=O)C1CCCCC1)c1nc2cc3c(cc2s1)OCO3
- outcome [1]: inactive
- outcome [2]: inactive
- outcome [3]: inactive
- outcome [4]: inactive
- inhibition [5]: 75% (active)
- outcome [6]: inactive
- outcome [7]: inactive
- outcome [9]: inactive
- outcome [10]: inactive
- outcome [11]: inactive
- outcome [12]: inactive
- outcome [13]: inactive
- outcome [14]: inactive
- outcome [15]: inactive
- outcome [16]: inactive

Structure (SMILES): Cc1ccccc1C(=O)NNC(=S)NC(=O)c1ccc(Cl)cc1Cl
- activation [1]: 293% (active)
- outcome [2]: inactive
- outcome [3]: inactive
- outcome [4]: inactive
- outcome [5]: inactive
- outcome [6]: inactive
- outcome [7]: inactive
- outcome [8]: inactive
- outcome [9]: inactive
- activation [10]: 35% (active)
- outcome [11]: inactive
- activation [12]: 182% (active)
- outcome [13]: inactive
- outcome [14]: inactive
- activation [15]: 84.2% (active)
- outcome [16]: inactive
- outcome [17]: inactive
- potentiation [18]: 117% (active)
- potentiation [19]: 222% (active)
- outcome [20]: inactive

Structure (SMILES): Cc1ccc(C2(O)CN(c3ccccc3)C3=[N+]2CCS3)cc1 (stereo unspecified)
- outcome [1]: inactive
- outcome [2]: inactive
- outcome [3]: inactive
- outcome [4]: inactive
- inhibition [5]: 97% (active)
- inhibition [6]: 79% (active)
- outcome [7]: inactive
- outcome [9]: inactive
- activation [10]: 48% (active)
- outcome [11]: inactive
- outcome [12]: inactive
- outcome [13]: inactive
- outcome [14]: inactive
- outcome [15]: inactive
- outcome [16]: inactive

Structure (SMILES): COc1ccc2nc(NS(=O)(=O)c3ccc(NC(C)=O)cc3)sc2c1
- outcome [1]: inactive
- outcome [2]: inactive
- outcome [3]: inactive
- outcome [4]: inactive
- inhibition [5]: 73% (active)
- outcome [6]: inactive
- outcome [7]: inactive
- outcome [9]: inactive
- activation [10]: 37.5% (active)
- outcome [11]: inactive
- outcome [12]: inactive
- outcome [13]: inactive
- outcome [14]: inactive
- outcome [15]: inactive
- outcome [16]: inactive
